Most compounds without a hit are left out; they make up all but 2.4% or so of the library.
ADAM17 inh: inhibits human ADAM17 | recombinant ADAM17, EDANS/DABCYL FRET peptide cleavage | inhibition, % at 6.95 µM | actives 0.83% (n = 370,000) | P78536;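 active = inhibition above the mean of compounds lying between control limits plus 3 SD, set per campaign, cut at about 8.5% in these data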;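 note: 0% = DMSO-only wells as the low control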
ADAM10 inh: ADAM10 inhibition, QFRET primary screen; O14672; recombinant ADAM10, EDANS/DABCYL FRET peptide cleavage, 3 h; inhibition, % at 7 µM; actives 0.62% (n = 370,000); AID 720582;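 active = inhibition above a per-campaign cutoff equal to the mean of compounds falling between control-based bounds plus 3 SD, cut at about 20% in these data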;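 note: 0% = DMSO wells while the 100% control is not disclosed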
A3A deaminase: inhibitors of human APOBEC3A DNA deaminase | recombinant A3A, FAM/TAMRA ssDNA deamination fluorescence | inhibition, % at 20 µM | actives 0.41% (n = 330,000);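 active = at least 40% inhibition at 20 µM here, with at most 30% in a related deaminase screen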;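 note: plate controls were A3A with DMSO for no effect and wells lacking A3A enzyme for full effect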
Target sequence (P31941 whole entry, looked up): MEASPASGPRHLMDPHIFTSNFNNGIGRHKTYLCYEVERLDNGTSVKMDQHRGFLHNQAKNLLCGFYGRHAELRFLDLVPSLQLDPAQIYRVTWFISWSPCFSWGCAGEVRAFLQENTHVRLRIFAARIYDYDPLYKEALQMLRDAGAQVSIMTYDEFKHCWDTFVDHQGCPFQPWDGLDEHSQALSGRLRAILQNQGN
NRP1-CendR mod: modulators of CendR peptide binding to human neuropilin-1. O14786. FAM-RPARPAR peptide binding to NRP-1, fluorescence polarization. inhibition, % at 25 µM. actives 0.85% (n = 360,000);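 active = inhibition or corrected inhibition above about 18%, plus a signal ratio from 0.5 to 1.5, limit read from the data, passing the limit was not always enough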
APOBEC3G inh: inhibitors of human APOBEC3G DNA deaminase. recombinant A3G, ssDNA deamination FAM/TAMRA fluorescence. actives 0.28% (n = 330,000). inhibition, % at 20 µM;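 active = inhibition of at least 40% at 20 µM, with no more than 30% in the related APOBEC3A deaminase screen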;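 note: plate controls were DMSO wells with A3G for no effect and wells lacking A3G enzyme for full effect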
Target sequence (Q9HC16 whole entry, looked up): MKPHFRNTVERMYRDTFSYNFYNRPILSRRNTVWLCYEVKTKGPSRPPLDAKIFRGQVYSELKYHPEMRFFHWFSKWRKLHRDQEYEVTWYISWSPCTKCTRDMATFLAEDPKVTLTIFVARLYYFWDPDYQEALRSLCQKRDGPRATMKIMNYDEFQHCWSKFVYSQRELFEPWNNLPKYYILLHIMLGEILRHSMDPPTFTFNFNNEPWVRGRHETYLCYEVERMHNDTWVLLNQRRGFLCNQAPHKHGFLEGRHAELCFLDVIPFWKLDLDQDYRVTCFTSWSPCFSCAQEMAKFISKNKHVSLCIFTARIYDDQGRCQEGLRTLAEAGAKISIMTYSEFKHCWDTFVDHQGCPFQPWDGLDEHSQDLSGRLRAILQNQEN
ADAM10 confirm: confirmation of inhibitors of human ADAM10 | actives 1% (n = 2,100) | AID 743208 | inhibition, % at 6.95 µM | shares compounds with ADAM10 inh | ADAM10 QFRET peptide cleavage, EDANS fluorescence;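 active = inhibition above about 20% chosen separately for each screening run, limit read from the data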;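 note: 0% = DMSO wells and 100% = marimastat wells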
ADAM17 counter: counter-screen for ADAM10 exosite inhibitors: inhibitors of human ADAM17. shares compounds with ADAM10 inh. ADAM17 QFRET peptide cleavage, EDANS fluorescence. inhibition, % at 6.95 µM. actives 0.5% (n = 2,100). AID 743214;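 active = mean triplicate inhibition above the solvent-only control wells' mean plus 3 SD, cut at about 12% in these data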;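 note: 0% = DMSO wells and 100% = marimastat wells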
ADAM10 ctr: counter-screen for ADAM17 exosite inhibitors: inhibitors of human ADAM10; actives 47% (n = 2,900); inhibition, % at 6.95 µM; shares compounds with ADAM17 inh; recombinant ADAM10, EDANS/DABCYL FRET peptide cleavage, 3 h;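 active = mean inhibition over the triplicate runs exceeds the activity threshold set in the earlier primary screen, cut at about 20% in these data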;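 note: 0% = DMSO wells and 100% = marimastat wells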
ADAM17 confirm: human ADAM17 inhibition, confirmation. actives 65% (n = 2,900). inhibition, % at 6.95 µM. shares compounds with ADAM17 inh. recombinant ADAM17, EDANS/DABCYL QFRET peptide cleavage. AID 743257;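 active = mean inhibition across replicates above the hit cutoff set in the primary screen, cut at about 8.5% in these data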;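 note: 0% = DMSO wells and 100% = marimastat wells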
* hit, by the source's call; / = no result given.

SMILES	ADAM17 inh	ADAM10 inh	A3A deaminase	NRP1-CendR mod	APOBEC3G inh	ADAM10 confirm	ADAM17 counter	ADAM10 ctr	ADAM17 confirm
Cc1ccc(C=Nn2c(-c3n[nH]c4c3CCC4)n[nH]c2=S)o1	-2	-8	/	/	/	/	/	/	/
CC(C)CCNC(=O)C1CCCN(C(=O)c2ccc3c(c2)NC(=O)CS3)C1 (centres undefined)	-1	1	/	/	/	/	/	/	/
CCOC(=O)c1ccc(S(=O)(=O)NCC(c2ccc(N(C)C)cc2)c2c[nH]c3ccccc23)cc1 (centres undefined)	12*	26*	-1	-20	-11	9	3	36*	23*
O=[N+]([O-])c1cccnc1N1CCC(c2cc(-c3ccc(Cl)cc3)n[nH]2)CC1	13*	30*	-1	6	-1	13	3	40*	19*
Cc1nnc(-n2cccc2)s1	-1	2	/	/	/	/	/	/	/
Cc1ccccc1C(=O)NC1CCCCN(Cc2cccc(F)c2)C1=O (centres undefined)	0	0	/	/	/	/	/	/	/
Cc1ccc(NS(=O)(=O)c2ccc(NC(=O)c3ccc(Br)o3)cc2)c(C)c1	11*	23*	-2	12	-2	6	2	32*	15*
O=C(Nc1ccccc1)OCCOc1ccc(Cl)cc1Cl	12*	32*	/	3	/	5	2	28*	15*
CCOC(=O)c1ccc(N=C2SC(C(=O)NC)CC(=O)N2Cc2ccc(F)cc2)cc1 (centres undefined)	0	0	-3	5	1	/	/	/	/
Cc1ccccc1C(=O)N[C@H](C(=O)N1CCC[C@H]1C(=O)NC1CCCC1)C1CCCCC1	-2	0	/	/	/	/	/	/	/
COc1ccccc1NC(=O)CSc1nc2n[nH]c(C)c2c(=N)n1-c1ccccc1Cl	3	8	7	0	-6	/	/	/	/
Cc1ccc(C(=O)C2CCN(CC(=O)NC(C)C)CC2)cc1	1	-2	/	/	/	/	/	/	/
C=C(C)COc1ccc(-c2n[nH]c(C)c2Oc2ccccc2OC)c(O)c1	12*	26*	-2	10	-6	11	3	41*	20*
COC(=O)[C@]12C[C@H](CC(=O)NCc3cccc(C(F)(F)F)c3)C(=O)N(Cc3cccc4ccccc34)C1=C[C@H](C1CCCC1)O[C@@H]2C	0	6	/	/	/	/	/	/	/
CN1CC(c2ccccn2)C2(SC(=S)N(Cc3ccccc3)C2=O)C12C(=O)Nc1ccccc12 (centres undefined)	-8	-2	-1	1	-4	/	/	/	/
O=C(CNc1cc(S(=O)(=O)N2CCCC2)ccc1OCC(F)(F)F)Nc1ccc(SC(F)F)cc1	16*	20*	1	-4	-6	1	2	35*	20*
Cc1cc(NC(=O)CS(=O)(=O)c2cn(Cc3cccc(Br)c3)c3ccccc23)no1	10*	24*	/	-6	/	3	1	8	8.7*
CC(=O)CC[C@@H]1CC[C@]2(CCCN(S(=O)(=O)c3ccccc3)C2)O1	0	-3	/	/	/	/	/	/	/
C=CCN1[C@@H](CC(C)C)COc2cccc(F)c2S1(=O)=O	-4	3	/	/	/	/	/	/	/
O=C1[C@H]2[C@@H](c3ccc(C(F)(F)F)cc3)N[C@]3(CCCN(Cc4ccc(C(F)(F)F)cc4)C3=O)[C@H]2C(=O)N1Cc1ccccc1	13*	31*	/	-2	/	3	1	41*	24*
CC1CCc2nc(NC(=O)Cc3cccs3)sc2C1 (centres undefined)	-4	9	-1	7	-6	/	/	/	/
OCCNc1nc(Nc2ccccc2Oc2ccccc2)nc(N2CCCC2)n1	12*	27*	-1	-15	-11	7	1	21*	13*
CC1(C)CC(=O)C=C(c2ccc(COC(=O)c3ccc(Br)cc3)cc2)C1=O	-6	-10	/	/	/	/	/	/	/
Cc1ccc(NC(=O)c2cccc(OCc3c(C)noc3C)c2)cc1S(=O)(=O)Nc1ccccc1Cl	10*	22*	1	-10	-5	10	3	34*	16*
COc1cc(NC(=O)c2ccccc2)c(C)cc1NC(=O)CSc1nnc(-c2ccccc2F)n1-c1ccc(C)cc1	12*	26*	/	/	/	12	3	31*	18*
SMILES	ADAM17 inh	ADAM10 inh	A3A deaminase	NRP1-CendR mod	APOBEC3G inh	ADAM10 confirm	ADAM17 counter	ADAM10 ctr	ADAM17 confirm
Cc1ccc(-c2onc(C)c2C)cc1S(=O)(=O)N1CCOc2ccccc21	14*	21*	-5	7	2	6	2	8	6
Cc1cc(C)c(C#N)c(SCSCc2ccccc2)n1	4	7	-3	-5	-6	/	/	/	/
CCc1n[nH]c(=S)n1/N=C/c1cc(Br)c(O)c(OC)c1	0	0	4	-2	34	/	/	/	/
COc1ccc(C(=O)NC(=S)Nc2ccc(Cc3ccncc3)cc2)cc1	9.0*	36*	-4	-12	-4	3	1	23*	11*
O=S(=O)(c1cccc2cnccc12)N1CCNCC1	-5	-9	-1	-5	-3	/	/	/	/
C/C=C(/C)C(=O)Nc1cccc(C2=NOC3(C2)C[C@H](C(N)=O)N(C(=O)c2ccc(Cl)cc2)C3)c1 (some centres undefined)	-2	-1	-3	5	-7	/	/	/	/
COc1ccc(S(=O)(=O)Nc2ccc(C)cc2)cc1N(C)S(=O)(=O)c1ccc(Cl)cc1	19*	32*	3	-6	5	7	2	40*	21*
O=C(CSc1nnc(-c2ccco2)c(-c2ccco2)n1)c1ccccc1	9.0*	27*	84	-15	67	4	2	-11	-1
O=C(NC1CCCC1)[C@@H]1CCCN1C(=O)[C@@H](NC(=O)N1CCOCC1)C1CCCCC1	-5	-15	/	/	/	/	/	/	/
Cc1ccc([C@H]2C[C@H](n3cc(COC(=O)c4ccccc4)nn3)[C@@H](O)CN2Cc2cccs2)cc1	12*	24*	/	-11	/	6	2	12	9.2*
O=C1C=C(c2ccc3[nH]ccc3c2)C[C@@H](c2ccc(Cl)cc2)C1	15*	21*	2	8	3	10	4	7	8
COC(=O)/C=C1\OC(C)c2ccccc21 (centres undefined)	0	-1	/	/	/	/	/	/	/
